The record followed here is PubChem BioAssay (NCATS).

Records with an inconclusive call do not appear. Unmarked numbers belong to inactive results. Calls of active or inactive are those of the source. Calls follow the shape of the dose curve; as a rule, active = well fitted curve in the direction sought with a large enough effect; inconclusive = small, poorly fitted or top-dose-only effect, or another doubt; inactive = no such curve, though single readings can be large; an effect the other way counts as inactive or inconclusive.
Potency is read from the fitted curve at half-maximal effect.

A short description of one assay: BET inhibitor-based combinations targeting novel dependencies in MECOM-rearranged (r) AML: OCI-AML3 cell line (AID 2202232). Also: nearly all actives have a fitted effect of over 35% in size.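 As to viability (% of control): plate controls were DMSO vehicle wells for no effect and wells without cells for full effect.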 The note with it: CellTiter-Glo luminescence, 48 h; Potency: OCI-AML3 viability; series mostly up to 46 µM; viability (% of control): at the top concentration. The gist of the method: (§1)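 Each compound was tested at eleven concentrations on cells seeded at 500/well. After two days' incubation, ATP-based luminescence reported viability; responses relative to DMSO and blank wells yielded AUC and cell-line-centred Z-AUC.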
`Cc1cc2c(C(C)C)c(O)c(O)c(C=O)c2c(O)c1-c1c(C)cc2c(C(C)C)c(O)c(O)c(C=O)c2c1O`: the Potency was 9.34 µM (active).

`CC(C)[C@H](C(=O)Nc1ccc(C(=O)NO)cc1)c1ccccc1`: the Potency was 0.742 µM (active).

Consider `CC(=O)N(O)CCCCCNC(=O)CCC(=O)N(O)CCCCCNC(=O)CCC(=O)N(O)CCCCCN`, for which the Potency is 11.8 µM (active).

In the case of `Cc1c(-c2ccc(O)cc2)n(Cc2ccc(OCCN3CCCCCC3)cc2)c2ccc(O)cc12`, the Potency is 16.6 µM (active).

For `COc1ncnc(NS(=O)(=O)c2ccc(N)cc2)c1OC`, the “viability (% of control)” value was 122%.

Regarding `Clc1ccccc1CN1CCc2sccc2C1`, the “viability (% of control)” value was 109%.

For `CCCOc1ccc2nc(NC(=O)OC)[nH]c2c1`, the Potency is 0.332 µM (active).

A short description of another assay: BET inhibitor-based combinations targeting novel dependencies in MECOM-rearranged (r) AML: MV-4-11 cell line (AID 2202233). Also: nearly all actives have a fitted effect of over 45% in size.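 As to viability, % of control: plate controls were DMSO for no effect and blank wells for full effect.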 The note with it: MV-4-11 AML viability, CellTiter-Glo luminescence, 48 h; series mostly up to 46 µM; viability, % of control: at the top concentration. The gist of the method: (§2)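 First, 500 cells per well were seeded; next, drugs were pinned as 11-point doses; then plates sat 48 hr in the incubator; finally CellTiter-Glo was added and luminescence read, with AUC and Z-AUC computed.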
Background: Cellular ATP, detected with luciferase, serves as a proxy for viable cell number.
As to `CCCOc1ccc(C(=O)OCCN(CC)CC)cc1N`, the “viability, % of control” value is 100%.

As for `Cc1cc2c(C(C)C)c(O)c(O)c(C=O)c2c(O)c1-c1c(C)cc2c(C(C)C)c(O)c(O)c(C=O)c2c1O`, the Potency was 9.34 µM (active).

In the case of `O=C(NCC1CCCCN1)c1cc(OCC(F)(F)F)ccc1OCC(F)(F)F` (stereo unspecified), the “viability, % of control” value was 106%.

As to `CC(C)[C@H](C(=O)Nc1ccc(C(=O)NO)cc1)c1ccccc1`, the Potency is 0.372 µM (active).

Turning to `CC(=O)N(O)CCCCCNC(=O)CCC(=O)N(O)CCCCCNC(=O)CCC(=O)N(O)CCCCCN`, the Potency is 11.8 µM (active).

On to `COc1ncnc(NS(=O)(=O)c2ccc(N)cc2)c1OC`, for which the “viability, % of control” value was 133%.

Regarding `CCCOc1ccc2nc(NC(=O)OC)[nH]c2c1`, the Potency is 0.372 µM (active).

A short description of another assay: BET inhibitor-based combinations targeting novel dependencies in MECOM-rearranged (r) AML: HNT-34 cell line (AID 2202234). Also: nearly all actives have a fitted effect of over 35% in size.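 As to viability (% of control): plate controls were vehicle wells for no effect and cell-free wells for full effect.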 The conditions noted are these: HNT-34 AML viability, CellTiter-Glo luminescence, 48 h; series mostly up to 46 µM; viability (% of control): at the top concentration. Put shortly: as §2
For the compound `C[C@H]1c2cccc(O)c2C(O)=C2C(=O)[C@]3(O)C(O)=C(C(N)=O)C(=O)[C@@H](N(C)C)[C@@H]3[C@@H](O)[C@@H]21`, the Potency was 18.6 µM (active).

In the case of `CCCOc1ccc(C(=O)OCCN(CC)CC)cc1N`, the “viability (% of control)” value was 90.5%.

Regarding `Cc1cc2c(C(C)C)c(O)c(O)c(C=O)c2c(O)c1-c1c(C)cc2c(C(C)C)c(O)c(O)c(C=O)c2c1O`, the Potency is 9.34 µM (active).

Regarding `O=C(NCC1CCCCN1)c1cc(OCC(F)(F)F)ccc1OCC(F)(F)F` (stereo unspecified), the “viability (% of control)” value is 106%.

`Cc1coc2c1C(=O)C(=O)c1c-2ccc2c1CCCC2(C)C`: the Potency was 18.6 µM (active).

As to `CC(C)[C@H](C(=O)Nc1ccc(C(=O)NO)cc1)c1ccccc1`, the Potency was 0.833 µM (active).

Turning to `CC(=O)N(O)CCCCCNC(=O)CCC(=O)N(O)CCCCCNC(=O)CCC(=O)N(O)CCCCCN`, the Potency is 9.34 µM (active).

`COc1ncnc(NS(=O)(=O)c2ccc(N)cc2)c1OC`: the “viability (% of control)” value is 108%.

For `Clc1ccccc1CN1CCc2sccc2C1`, the “viability (% of control)” value was 107%.

Consider `CCCOc1ccc2nc(NC(=O)OC)[nH]c2c1`, for which the Potency is 0.235 µM (active).

A further assay can be described thus: BET inhibitor-based combinations targeting novel dependencies in MECOM-rearranged (r) AML: UCSD-AML1 cell line (AID 2202235). Also: nearly all actives have a fitted effect of over 40% in size.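 As to viability (% of control): plate controls were DMSO vehicle wells for no effect and blank wells for full effect.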 The conditions noted are these: UCSD-AML1 AML cells viability, CellTiter-Glo, 48 h; series mostly up to 46 µM; viability (% of control): at the top concentration. The gist of the method: as §2
Regarding `CCCOc1ccc(C(=O)OCCN(CC)CC)cc1N`, the “viability (% of control)” value was 108%.

On to `Cc1coc2c1C(=O)C(=O)c1c-2ccc2c1CCCC2(C)C`, for which the “viability (% of control)” value is 119%.

Regarding `CC(C)[C@H](C(=O)Nc1ccc(C(=O)NO)cc1)c1ccccc1`, the Potency is 0.833 µM (active).

Consider `Cc1c(-c2ccc(O)cc2)n(Cc2ccc(OCCN3CCCCCC3)cc2)c2ccc(O)cc12`, for which the “viability (% of control)” value was 108%.

For the compound `COc1ncnc(NS(=O)(=O)c2ccc(N)cc2)c1OC`, the “viability (% of control)” value was 106%.

As for `Clc1ccccc1CN1CCc2sccc2C1`, the “viability (% of control)” value was 117%.

`CCCOc1ccc2nc(NC(=O)OC)[nH]c2c1`: the Potency is 0.263 µM (active).

A further assay is described as follows: BET inhibitor-based combinations targeting novel dependencies in MECOM-rearranged (r) AML: AML-191 cell line (AID 2202236; also: nearly all actives have a fitted effect of over 35% in size;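 as to viability (% of control): plate controls were vehicle wells for no effect and wells without cells for full effect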). The note with it: AML-191 viability, CellTiter-Glo luminescence, 48 h; series mostly up to 46 µM; viability (% of control): at the top concentration. Put shortly:
as §1
On to `C[C@H]1c2cccc(O)c2C(O)=C2C(=O)[C@]3(O)C(O)=C(C(N)=O)C(=O)[C@@H](N(C)C)[C@@H]3[C@@H](O)[C@@H]21`, for which the Potency was 26.3 µM (active).

For the compound `CCCOc1ccc(C(=O)OCCN(CC)CC)cc1N`, the “viability (% of control)” value was 99.2%.

With `Cc1cc2c(C(C)C)c(O)c(O)c(C=O)c2c(O)c1-c1c(C)cc2c(C(C)C)c(O)c(O)c(C=O)c2c1O`, the Potency was 9.34 µM (active).

As for `O=C(NCC1CCCCN1)c1cc(OCC(F)(F)F)ccc1OCC(F)(F)F` (stereo unspecified), the “viability (% of control)” value is 106%.

With `CC(C)[C@H](C(=O)Nc1ccc(C(=O)NO)cc1)c1ccccc1`, the Potency is 0.662 µM (active).

On to `CC(=O)N(O)CCCCCNC(=O)CCC(=O)N(O)CCCCCNC(=O)CCC(=O)N(O)CCCCCN`, for which the Potency was 8.33 µM (active).

For the compound `COc1ncnc(NS(=O)(=O)c2ccc(N)cc2)c1OC`, the “viability (% of control)” value was 117%.

Turning to `Clc1ccccc1CN1CCc2sccc2C1`, the “viability (% of control)” value is 86.6%.

`CCCOc1ccc2nc(NC(=O)OC)[nH]c2c1`: the Potency is 0.263 µM (active).

The nature of the next assay: BET inhibitor-based combinations targeting novel dependencies in MECOM-rearranged (r) AML: AML-194 cell line (AID 2202237; also: nearly all actives have a fitted effect of over 40% in size;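 as to viability (% of control): plate controls were vehicle wells for no effect and wells without cells for full effect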). The note with it: AML-194 (MECOM-r AML) viability, CellTiter-Glo, 48 h; series mostly up to 46 µM; viability (% of control): at the top concentration. Put shortly: as §1
Take `C[C@H]1c2cccc(O)c2C(O)=C2C(=O)[C@]3(O)C(O)=C(C(N)=O)C(=O)[C@@H](N(C)C)[C@@H]3[C@@H](O)[C@@H]21`: the Potency is 23.5 µM (active).

Consider `CCCOc1ccc(C(=O)OCCN(CC)CC)cc1N`, for which the “viability (% of control)” value was 104%.

As to `Cc1cc2c(C(C)C)c(O)c(O)c(C=O)c2c(O)c1-c1c(C)cc2c(C(C)C)c(O)c(O)c(C=O)c2c1O`, the Potency is 13.2 µM (active).

Consider `O=C(NCC1CCCCN1)c1cc(OCC(F)(F)F)ccc1OCC(F)(F)F` (stereo unspecified), for which the “viability (% of control)” value is 111%.

As to `Cc1coc2c1C(=O)C(=O)c1c-2ccc2c1CCCC2(C)C`, the “viability (% of control)” value is 96.4%.

Consider `CC(C)[C@H](C(=O)Nc1ccc(C(=O)NO)cc1)c1ccccc1`, for which the Potency is 0.833 µM (active).

As to `CC(=O)N(O)CCCCCNC(=O)CCC(=O)N(O)CCCCCNC(=O)CCC(=O)N(O)CCCCCN`, the Potency was 9.34 µM (active).

`Cc1c(-c2ccc(O)cc2)n(Cc2ccc(OCCN3CCCCCC3)cc2)c2ccc(O)cc12`: the Potency was 26.3 µM (active).

As for `COc1ncnc(NS(=O)(=O)c2ccc(N)cc2)c1OC`, the “viability (% of control)” value is 112%.

For `Clc1ccccc1CN1CCc2sccc2C1`, the “viability (% of control)” value was 113%.

On to `CCCOc1ccc2nc(NC(=O)OC)[nH]c2c1`, for which the Potency was 0.235 µM (active).
